# Compound activity deposited in PubChem by National Center for Advancing Translational Sciences (NCATS).
# Gal4-VP16 FLuc = counter-screen for ROR gamma inhibitors: Gal4-VP16 reporter; 3.5% of 310,000 active; Potency, µM (highest dose often 53.6 µM), inactives show at the top dose activity, negative = inhibition, usual class: inhibitors; AID 2546; Drosophila S2 Gal4-VP16 UAS-luciferase, luminescence, 20 h;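 also: Gal4-VP16 expression switched on by copper sulfate through the metallothionein promoter; potency is read from the fitted curve at half-maximal effect; nearly all actives have a fitted effect of over 50% in size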
# FBPA coupling cs = inhibits coupling enzyme system, counter-screen for aldolase hits; coupling enzyme system counterscreen, AmpLite Red fluorescence; activity change, negative = inhibition, % at 58.2 µM, hits read low; 0.67% of 290,000 active; AID 2472; in the data active = activity change below about -30%
#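 Counterscreen of the coupled detection system alone, without aldolase: glyceraldehyde-3-phosphate coupling enzymes plus AmpLite Red readout. Compounds at 57.5 uM final, 10 min RT preincubation, 20 min RT reaction, fluorescence 525/598 nm.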
# ELG1 DNA repair = inhibitors of ELG1-dependent DNA repair in HEK293T cells | HEK293T ELG1-luciferase reporter, luminescence, 16 h; DNA damage induced by 5-fluorouridine | Potency, µM (top dose mostly 46.1 µM), for the others: at the top dose activity change, negative = inhibition, hits mostly inhibitors | 2.3% of 330,000 active | AID 504467; also: potency is read from the fitted curve at half-maximal effect; nearly all actives have a fitted effect of over 55% in size
#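 Reporter activity after DNA damage by 5-fluorouridine is monitored. Compound-treated cells incubate 16 hr at 37 °C, then ONE-Glo is added for 30 min before luminescence reading.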
# RORgamma inh = blocks mouse ROR gamma transcriptional activity | Potency, µM (top dose mostly 53.6 µM), without a hit: at the top dose activity change, negative = inhibition, hits mostly inhibitors | Drosophila S2 Gal4-RORgamma UAS-luciferase reporter, 20 h | 5.4% of 310,000 active | P51450; also: potency is read from the fitted curve at half-maximal effect; nearly all actives have a fitted effect of over 60% in size
# Target sequence (P51450 whole entry, looked up, the tested form may be a part): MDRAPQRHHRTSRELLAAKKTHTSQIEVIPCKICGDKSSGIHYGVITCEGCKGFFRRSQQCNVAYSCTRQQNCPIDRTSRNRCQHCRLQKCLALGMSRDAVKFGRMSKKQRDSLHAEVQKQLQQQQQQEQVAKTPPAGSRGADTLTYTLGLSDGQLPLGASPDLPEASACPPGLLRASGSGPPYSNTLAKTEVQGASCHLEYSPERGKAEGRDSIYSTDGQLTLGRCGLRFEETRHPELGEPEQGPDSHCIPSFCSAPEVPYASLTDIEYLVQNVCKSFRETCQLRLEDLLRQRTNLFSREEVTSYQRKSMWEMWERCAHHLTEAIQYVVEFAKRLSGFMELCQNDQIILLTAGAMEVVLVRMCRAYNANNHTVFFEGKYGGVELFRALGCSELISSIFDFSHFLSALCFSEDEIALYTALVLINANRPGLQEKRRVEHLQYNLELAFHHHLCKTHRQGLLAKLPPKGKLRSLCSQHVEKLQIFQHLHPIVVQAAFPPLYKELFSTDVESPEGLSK
#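 Luminescence from a UAS-regulated Photinus luciferase reporter in stably transfected Drosophila Schneider cells is measured; decreased signal marks ROR gamma inhibition. Fusion expression is induced by 700 uM copper sulfate for 20 hr.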
# TSHR antag = antagonists of human thyroid stimulating hormone receptor; P16473; TSHR-expressing cells, TSH-stimulated cAMP HTRF, 2 h; hits give low values; activity change, negative = inhibition, % at 11.5 µM; 0.2% of 330,000 active; AID 504810;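 active = activity change below a set negative limit, meaning inhibition stronger than a set level, cut at about -70% in these data; inconclusive = activity change between two set negative limits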
#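 TSHR-expressing cells were treated with compounds, then stimulated with TSH at EC80 (4nM final) for 2 hours at 37 deg C. Cellular cAMP was measured by HTRF competition between lysate cAMP and cAMP-d2 for a cryptate-labelled anti-cAMP antibody.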
# An asterisk follows results filed as active; ? = inconclusive; · = no result given; [ ] = remark or other dose. Only some compounds are listed: those with a hit (about 8% of all), similar ones and a draw of the others. Unless noted, calls follow the shape of the dose curve; as a rule, active = well fitted curve in the direction sought with a large enough effect; inconclusive = small, poorly fitted or top-dose-only effect, or another doubt; inactive = no such curve, though single readings can be large; an effect the other way counts as inactive or inconclusive. % is scaled to controls: 0 for no effect and ±100 for the full control effect.
SMILES,Gal4-VP16 FLuc,FBPA coupling cs,ELG1 DNA repair,RORgamma inh,TSHR antag
CCC(COC)Oc1cc(NCc2ccccc2)c2ncn(C(C)C)c2c1 (stereo unspecified),·,·,18.3µM*,·,-2.1
O=C(N/N=C/c1ccc(O)cc1O)/C(=C/c1ccccc1)CCO,?,3.3,?,11.2µM*,-2.5
Cc1ccc(-c2n[nH]c(=S)c3ccccc23)cc1,2.3%,0.6,-8.3%,30.6%,-22.8
CCc1c(C)sc(NC(=S)NC(C)C2CCCO2)c1C(=O)OC (stereo unspecified),10µM*,-2.6,?,15.8µM*,-15.1
CCOC(=O)c1c(-c2ccc(C)o2)csc1NC(=O)COC(=O)c1cccs1,20µM*,-0.3,-10.3%,?,-23.1
COC(=O)C(C)Sc1nc2ccsc2c(=O)n1Cc1ccccc1 (stereo unspecified),-5.7%,4.1,-2.6%,31.6%,25.6
COc1cccc(N2CCN(C(=O)c3cc(-c4ccccc4)nc4c3cnn4C(C)C)CC2)c1,·,·,11.6µM*,·,17.8
COC(=O)[C@@]1(Cc2ccccc2)[C@H]2c3cc(C(=O)N4CCCC4)n(Cc4cc(F)cc5c4OCOC5)c3C[C@H]2CN1C(=O)c1ccccc1,0.4%,-0.7,·,8.8%,·
COc1ccc(-c2cn(Cc3ccc(C(N)=O)cc3)c(CCN)n2)cc1,·,·,?,·,-2.3
COc1ccc(OCc2cc(C(=O)N3CCCC(CO)C3)no2)c2ccccc12 (stereo unspecified),17.0%,·,?,0.0%,-4.6
O=C(CNC(=O)OCc1ccccc1)Nc1ccc(F)cc1,·,·,6.8%,·,-13.2
CC1(C)C/C(=N\NC(=S)Nc2ccccc2F)c2cc(O)ccc2O1,?,-4.1,-17.8%,3.16µM*,6.2
COc1ccc(C)cc1NC(=O)CN1CCCN(S(=O)(=O)c2ccc(Br)cc2)CC1,-0.8%,-2.9,0.0%,10.8%,0.0
Cc1ccc(NC(=O)C(=O)Nc2ccccn2)cc1,5.62µM*,3.4,?,6.31µM*,0.4
O=C(N/N=C/c1cc(Cl)cc([N+](=O)[O-])c1O)c1ccccc1NS(=O)(=O)c1cccs1,10µM*,11.8,?,2.82µM*,-37.1
C=CCNC(=S)Nc1sc2c(c1C#N)CCCC2,1.9%,1.5,3.8%,11.2µM*,-0.2
COC(=O)Cn1c(=NC(=O)c2nc3ccccc3s2)sc2cc(S(N)(=O)=O)ccc21,?,0.8,-19.6%,?,7.3
Cc1ccc(C(=O)CSC2=NC(N)=C(C#N)C3(CCCCC3)C2C(N)=O)cc1 (stereo unspecified),?,-2.3,?,8.7%,-14.9
Cc1nn(Cc2ccccc2)c(C)c1/C=N/NC(=O)c1ccncc1,-2.5%,3.0,?,-3.4%,-5.4
Cc1cc(NS(=O)(=O)c2cc(Cl)sc2Cl)no1,-3.6%,1.4,0.7%,19.1%,-4.3
C/C=C\C(=O)N(CC)c1ccccc1C,-7.7%[17 µM],1.6,·,13.8%[2.98 µM],·
CNC(=O)c1c[nH]c2ccc(S(=O)(=O)Nc3cccc(Cl)c3C)cc2c1=O,·,·,·,·,-5.1
COc1ccc(-c2cc(C(=O)N3CCN(c4ncccn4)CC3)c3ccccc3n2)cc1OC,·,·,6.51µM*,·,7.5
CCCC1OC2CC3C4CCC5=CC(=O)C=CC5(C)C4C(O)CC3(C)C2(C(=O)O)O1 (stereo unspecified),-9.8%,0.3,-10.8%,14.1µM*,-13.2
O=C(NCCC1=CCCCC1)C1CCN(S(=O)(=O)c2ccccc2C(F)(F)F)CC1,·,·,20.5%,·,-11.6
SMILES,Gal4-VP16 FLuc,FBPA coupling cs,ELG1 DNA repair,RORgamma inh,TSHR antag
Cc1ccc(C(=O)NCCNC(=O)COc2ccccc2Cl)cn1,-17.2%,-1.9,-2.5%,-21.1%,-0.1
CC(C)CC(N)C(=O)NC(C)C(=O)O (stereo unspecified),5.8%,2.5,·,-0.9%,·
COc1cc(-c2nc(-c3ccccn3)no2)cc(OC)c1OC,3.1%,0.6,?,?,-7.9
COC(=O)c1ccc2nc(Nc3nc4ccc(F)cc4s3)sc2c1,3.55µM*,2.4,?,0.141µM*,?
CC(C)(C)OC(=O)NCCCCCNC(=O)c1nc[nH]c1C(=O)N1CCN(c2ccccc2)CC1,·,·,?,·,1.4
CCn1cc(C(=O)O)c(=O)c2cc(F)c(N3CCN(C(=S)NC(=O)c4cc(OC)cc(OC)c4)CC3)cc21,6.31µM*,0.4,?,2.51µM*,-11.9
S=C(NCCCc1ccccc1)Nc1ccccc1,3.98µM*,·,?,15.8µM*,49.2
Cc1ccc(N(CC(=O)N/N=C/c2cccs2)S(C)(=O)=O)cc1,-11.1%,-8.2,-2.4%,-5.6%[10 µM],14.3
O=C(COc1ccc(Cl)cc1Cl)NC(=S)Nc1ccc(CN2CCOCC2)cc1,?,-2.0,-0.6%,15.8µM*,-18.0
CC(C)N(CCCNC(=O)c1ccc(CS(=O)(=O)c2c(Cl)cccc2Cl)o1)Cc1ccccc1,-1.7%,-2.0,6.3%,-3.6%,2.5
O=C(Nc1ccc(Br)cc1)c1cccc(S(=O)(=O)Nc2ccc(Br)cc2)c1,7.94µM*,0.4,·,?,·
COc1cc2cc(C(=O)N3CCOCC3)cc(-c3ccc(C)cc3)c2cc1OC,8.91µM*,-1.2,14.6µM*,?,-4.6
C=CCNC(=S)Nc1sc2c(c1C(=O)OCC)CC(C(C)C)OC2 (stereo unspecified),4.47µM*,-1.6,?,5.01µM*,8.5
CC(=O)c1ccc(OCC(=O)c2cc(C)n(-c3ccc4c(c3)OCO4)c2C)cc1,10µM*,2.6,?,?,-32.6
COc1ccc2c(c1)CCc1c(C(=O)Nc3ccc(OC)c(OC)c3)noc1-2,?,-0.9,9.7%,1.41µM*,-7.5
CC1Cc2cc(-c3csc(NC(=O)Cc4cccs4)n3)ccc2N1S(C)(=O)=O (stereo unspecified),?,-3.1,4.61µM*,?,-72.3*
CCSc1ncc(Cl)c(C(=O)Nc2ccccc2OC)n1,-0.7%,1.9,-19.4%,-43.7%,?
Cc1cccc(CC2CC(=O)N(c3ccc(C)cc3Br)C2=O)c1 (stereo unspecified),-11.4%,0.4,-12.6%,-16.8%,6.8
CCOC(=O)C1=C(O)c2ccccc2C(=O)/C1=C\c1ccc(C)cc1,?,-51.0*,?,?,-12.7
